Reference: PubChem BioAssay AID1508648 (National Center for Advancing Translational Sciences (NCATS), 2021)
Records with an inconclusive call do not appear. Where a call stands in place of a potency, no number is given. Calls of active or inactive are those of the source. The call rests on the fitted dose curve; in most records, active means well fitted cell-killing curve with a large enough effect; inconclusive means small, poorly fitted or top-dose-only effect, or effect the other way; inactive means flat fitted curve, though single readings scatter.

Assay: Cell viability assay in S16 Pmp22-HiBiT cells - Confirmatory screen
Conditions: S16 Schwann Pmp22-HiBiT viability, CellTiter-Glo, 24 h; series mostly up to 27.9 µM
Text: Assay Provider: Jim Inglese Ph.D. National Center for Advancing Translational Science, National Institutes of Health, Rockville, MD CMT is a heterogeneous group of neurological disorders that affect approximately 1 in 2,500 people. In particular, the most common form of CMT, CMT1A is genetically linked to the duplication of the PMP22 gene which leads to Schwann cell overexpression, thus manifesting itself as a typical case of dose-sensitive diseases. To identify small molecule compounds that can mediate the expression of PMP22 we developed a phenotypic assay screening strategy by utilizing genome editing techniques to construct Schwann cell lines containing novel reporter technology to monitor the transcriptional or translational regulation of PMP22. For high sensitivity we use a bioluminescent reporter system embedded in the 3' UTR of the PMP22 gene (S16(c9) Pmp22-F2sN) to identify compounds that inhibit gene expression. […] We can further discriminate the effect of all transcriptionally active molecules on PMP22 translation or stability with an assay that incorporates a short NLuc peptide (HiBiT) at the C-terminus of expressed PMP22 (S16(f8) PMP22-HiBiT) allowing alpha complementation and luminescence detection of membrane-associated PMP22 protein. These assays were screened against the NCATS Sytravon Library Collection. Miniaturization of these assays to 1536-well plate format for quantitative high throughput screening (qHTS) yielded rich data sets immediately from the qHTS assay (S16(c9) Pmp22-F2sN), when compared with data from a cell viability assay (Cell TiterGlo) to identify compounds that decreased the output signals through cellular toxicity to streamline the selection process of actives for subsequent characterization using the HiBiT assay (S16(f8) PMP22-HiBiT).
Cell viability assay in S16 Pmp22-HiBiT cells PROTOCOL TABLE (format as described by Inglese J, Shamu CE and Guy RK. 2007) SEQUENCE No. (e.g., 1, 2, 3, etc.); PARAMETER (e.g., Cells, Incubation, Reagent, etc.); VALUE and DESCRIPTION. 1. Cells. Add 500-1,000 cells in 4 uL in growth media (DMEM High Glucose, No Phenol Red media + 10% heat-inactivated FBS + 1% Pen/Strep supplemented media) per well into Greiner 1536-well white/solid bottom high base, TC-treated plates. 2. Compounds. Library compounds and controls added at 23nL per well, transferred by Pin Tool. 3. Incubation. Incubate plates at 37C, 5% CO2, 95% RH for 24 h. 4. Reagent. Add 3uL CellTiter-Glo per well of Greiner 1536-well plates. 5. Incubation. Incubate plates at room temperature for 15 min., protect from light. 6. Detector. Luminescence measured using CCD-based camera (Viewlux). NOTES (numbers refer to Sequence numbers above; values are from representative experiments) 6. Luminescence Read: Clear filter; Exposure = 1 sec, Gain = High, Speed = Slow, Binning = 2X REFERENCES: 1. Inglese J, Shamu CE and Guy RK, Reporting data from high throughput screening of small molecule libraries, Nature Chemical Biology, 2007, 3(8): 438-441. doi.org/10.1038/nchembio0807-438 2. Yasgar A, Shinn P, Jadhav A, Auld DS, Michael S, Zheng W, Austin CP, Inglese J and Simeonov A, Compound Management for Quantitative High-Throughput Screening. J. Assoc. Lab. Auto., 2008, 13: 79-89. doi: 10.1016/j.jala.2007.12.004
In the case of `COc1ccc(NC(=O)Cn2c(=O)n(CCC(=O)NCc3ccccc3OC)c(=O)c3ccccc32)cc1Cl`, the Potency is reported as 16.2 µM (active). With `O=C(CCS(=O)(=O)c1nc(-c2cccs2)cc(C(F)(F)F)n1)Nc1ccc(OC(F)(F)F)cc1` the Potency was “inactive”. With `Cc1ccc(CN2C(=O)C(O)(c3c(C)[nH]c4ccccc34)c3ccccc32)cc1` (stereo not given) the Potency was “inactive”. With `Cc1ccc(C)c(NC(=O)Cn2c(=O)n(Cc3ccc4c(c3)OCO4)c(=O)c3ccc(C(=O)NC4CCCCC4)cc32)c1` the Potency was “inactive”. For `CCCN1CCN(CCCNC(=O)Cn2c(-c3cccs3)cc3ccccc32)CC1`, the Potency was “inactive”. With `Cc1ccc(NC(=O)N2CCc3cc(S(=O)(=O)N4CCC(C)CC4)ccc32)cc1F` the Potency was “inactive”. For `COc1ccc(Cl)cc1NC(=O)CCCS(=O)(=O)c1nc(-c2ccc(OC)c(OC)c2)cc(C(F)(F)F)n1`, the Potency was 6.45 µM (active). In the case of `COc1ccc(Br)c2c1-c1nc(NC(=O)c3cccc(C)c3)sc1C2`, the Potency is reported as “inactive”. For `COC(=O)c1ccccc1NC(=O)c1nc(S(=O)(=O)Cc2cccc(C)c2)ncc1Cl`, the Potency was “inactive”. For `COc1ccccc1Nc1nn2c(=O)c3ccc(C(=O)Nc4ccc(F)cc4)cc3nc2s1`, the Potency was 7.24 µM (active). In the case of `O=C(Cn1c(-c2cccs2)cc2cc(F)ccc21)NCCCN1CCN(c2ccc(F)cc2)CC1`, the Potency is reported as “inactive”. In the case of `CCC(=O)C1=C(c2cccc([N+](=O)[O-])c2)N(C(=O)CC)n2c(nnc2-c2ccccc2)S1`, the Potency is reported as “inactive”. For `CCC(Sc1nc2ccccc2c2nc(-c3ccccc3)nn12)C(=O)Nc1cccc(OC)c1` (stereo not given), the Potency was “inactive”. In the case of `Cc1cc(NC(=O)C2CCCN(S(=O)(=O)c3cccc4nonc34)C2)ccc1Br` (stereo not given), the Potency is reported as “inactive”. In the case of `CCN(CC)CCNC(=O)c1cc(-c2ccc(Br)s2)nc2ccccc12`, the Potency is reported as 10.2 µM (active). In the case of `COc1ccc(-c2cc(C(F)(F)F)nc(S(C)(=O)=O)n2)cc1`, the Potency is reported as 18.2 µM (active). In the case of `Cc1ccccc1S(=O)(=O)Cc1ccc(C(=O)N2CCN(c3cccc(Cl)c3)CC2)o1`, the Potency is reported as “inactive”. In the case of `COc1ccc(NC(=O)c2oc3ccccc3c2NC(=O)Cc2ccc(F)cc2)c(OC)c1`, the Potency is reported as “inactive”. In the case of `Cc1cc(C)c(NC(=O)Cn2c(=O)n(Cc3ccco3)c(=O)c3ccc(C(=O)NC4CCCC4)cc32)c(C)c1`, the Potency is reported as “inactive”. For `Cc1c(Cl)cccc1NC(=O)c1oc2ccc(S(=O)(=O)N3CCC4(CC3)OCCO4)cc2c1C`, the Potency was “inactive”. In the case of `O=C(Cn1c(-c2cccs2)cc2ccccc21)NCCCN1CCN(c2ccc(F)cc2)CC1`, the Potency is reported as “inactive”. For `CCOC(=O)c1c(NC(=O)c2nc(S(C)(=O)=O)ncc2Cl)sc(C(C)=O)c1C`, the Potency was 4.57 µM (active). For `COc1ccccc1CNC(=O)CSc1nnc(C)c2c(C)n(-c3ccccc3)nc12`, the Potency was “inactive”. In the case of `COc1ccccc1Nc1c2c(nc3ccc(NC(=O)/C=C/c4cccc(OC)c4OC)cc13)CCCC2`, the Potency is reported as 5.13 µM (active). In the case of `Cc1ccc(OCC(=O)Nc2ccc3nc(SCC(=O)N4CCc5ccccc54)sc3c2)cc1`, the Potency is reported as “inactive”. With `CCc1ccc(C(=O)c2cn(CC(=O)Nc3ccc4c(c3)OCO4)c3ccc(CC)cc3c2=O)cc1` the Potency was 14.5 µM (active). With `CCOc1cc(CNc2ccc(O)cc2)cc(Br)c1OCc1ccccc1` the Potency was “inactive”. With `CCCCCS(=O)(=O)c1oc(-c2cccs2)nc1S(=O)(=O)c1ccc(C)cc1` the Potency was 18.2 µM (active). With `COCCCNC(=O)c1ccc(-n2c(-c3ccccc3)cc3c2CCC(C)C3)cc1` (stereo not given) the Potency was “inactive”. For `Clc1cccc(-c2noc3ncnc(NC4CCCCC4)c23)c1`, the Potency was “inactive”. In the case of `COc1ccc(Br)cc1CC1C(=O)Nc2ccccc21` (stereo not given), the Potency is reported as “inactive”. With `CCCn1c(=N)c(C(=O)NC(C)c2ccccc2)cc2c(=O)n3ccccc3nc21` (stereo not given) the Potency was “inactive”. In the case of `CCN(CC)c1ccc(NC(=O)C2COc3ccc(OC)cc3C2)c(C)c1` (stereo not given), the Potency is reported as “inactive”. For `CCC(=O)C1=C(c2cccc([N+](=O)[O-])c2)N(C(=O)CC)n2c(nnc2C2CCCCC2)S1`, the Potency was “inactive”. For `CCC(C)NC(=O)C1CCN(C(=O)c2cc3sccc3n2Cc2ccc(Cl)cc2)CC1` (stereo not given), the Potency was 11.5 µM (active). In the case of `CCOCCCNC(=O)c1ccc(-n2c(-c3ccccc3)cc3c2CCC(C)C3)cc1` (stereo not given), the Potency is reported as “inactive”. For `CCS(=O)(=O)c1ncc(Cl)c(C(=O)Nc2c(C(=O)c3ccc(C)cc3)oc3ccccc23)n1`, the Potency was “inactive”. For `O=C(Cn1c(-c2cccs2)cc2cc(F)ccc21)NCCCN1CCN(c2ccccc2F)CC1`, the Potency was “inactive”. With `Cc1ccc(S(=O)(=O)c2nnn3c2nc(NC2CCCCCC2)c2sccc23)cc1C` the Potency was “inactive”. For `COc1ccccc1NC(=O)Cn1c(=O)n(-c2cccc(Cl)c2)c(=O)c2sc3ccccc3c21`, the Potency was 12.9 µM (active).
